Cycloheximide cs = Cycloheximide Counterscreen for Small Molecule Inhibitors of Shiga Toxin; cell reporter, cycloheximide protein synthesis inhibition counterscreen; max response, %; 300,000 compounds, 12% hits; AID 2314, 2010; in the data active means max response mostly above about 13%, no sharp cut-off; inactive means mostly below about 14%; further: read at 38.3 µM for the half of the compounds with a filed dose
AMA1-RON2 inh = qHTS for Inhibitors of AMA1-RON; Towards Development of Antimalarial Drug Lead: Primary Screen | Plasmodium falciparum AMA1 (3D7) - RON2 peptide interaction | AlphaScreen AMA1-biotinylated RON2 peptide binding | AID 720542, 2013 | 360,000 compounds, 0.2% hits | Potency, µM (top dose mostly 58.2 µM), usual class: inhibitors; further: nearly all actives have a fitted effect of over 45% in size
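AMA1 (3D7) with his tag at 25 nM final met compounds first, then biotinylated RON2 peptide at 25 nM; detection used donor plus acceptor beads, 10 µg/mL apiece, read by AlphaScreen after 30 min at room temperature.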
Pf growth 96h = Primary qHTS for delayed death inhibitors of the malarial parasite plastid, 96 hour incubation | AID 504834, 2011 | P. falciparum luciferase reporter growth, 96 h | 320,000 compounds, 6.9% hits | Potency, µM (highest dose often 28.7 µM), hits mostly inhibitors
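Parasite growth measured via integrated firefly luciferase reporter in P. falciparum. Infected erythrocytes at 2% hematocrit, 0.05% parasitemia final were treated 96 hours at 37 C under 5% CO2, and luminescence was read.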
Shiga toxin inh = A qHTS for Small Molecule Inhibitors of Shiga Toxin; Vero cells, Shiga toxin protein synthesis inhibition reporter; inhibition, % at 38.7 µM; 290,000 compounds, 9.2% hits; in the data active means inhibition mostly above about 28%, no sharp cut-off; inactive means mostly below about 43%
Pf growth 48h = Primary qHTS for delayed death inhibitors of the malarial parasite plastid, 48 hour incubation. P. falciparum luciferase growth in erythrocytes, 48 h. Potency, µM (series often up to 28.7 µM), usual class: inhibitors. 310,000 compounds, 5.9% hits
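Erythrocytes infected with P. falciparum carrying an integrated firefly luciferase reporter (2% hematocrit, 0.1% parasitemia final) were exposed to compounds in RPMI 1640 with 0.5% Albumax at 37 C, 5% CO2. Growth inhibition was scored as reduced luminescence.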
HCV inh = qHTS Assay for Inhibitors of Hepatitis C Virus (HCV). Huh7.5.1 HCVcc-Cre infection, luciferase reporter, 44 h. Potency, µM (titrated, usually from 41.8 µM), most hits filed as inhibitors. 340,000 compounds, 3.4% hits. AID 651820, 2012
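Antiviral activity was scored by luciferase reporter output from cells infected with HCVcc-Cre (~0.5 moi) in presence of compound, 44 h infection period, cells seeded 1,000/well 4 h prior.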
Numbers stand for hits; . = inactive; ? = inconclusive; / = no result given; + = active, no number; ! = not active in a repeat; [ ] = dose if it differs, or a comment. Most compounds without a hit are left out; they make up all but 21% or so of the library. Unless noted, the call rests on the fitted dose curve; in most records, active means well fitted curve in the direction sought with a large enough effect; inconclusive means small, poorly fitted or top-dose-only effect, or another doubt; inactive means no such curve, though single readings can be large; an effect the other way counts as inactive or inconclusive.

SMILES	Cycloheximide cs	AMA1-RON2 inh	Pf growth 96h	Shiga toxin inh	Pf growth 48h	HCV inh
COc1ccc(NC(=S)/N=C(\N)Nc2nc(C)c3ccccc3n2)cc1	14.4	.	2.94µM	.	?	?
Cc1ccc(/C=C/C(=O)NC2CCCCCCC2)o1	41	.	.	74	.	.
COc1ccc2cc(C#N)c(SCC(=O)Nc3nonc3C)nc2c1	.	.	.	.	.	?
COc1cccc2sc(Nc3nc(-c4cc5ccccc5oc4=O)cs3)nc12	.	.	.	.	?	?
O=S(=O)(c1cccs1)N1CCN(c2ccc(O)cc2)CC1	15.3	.	?	.	?	?
Cc1oc(-c2ccc(Cl)cc2)cc1C(=O)O	42.8	.	.	.	.	.
NC(=O)c1nn2c(C(F)(F)F)cc(-c3ccccc3)nc2c1Br	.	.	?	.	.	0.89µM
O=C(NCCN1CCCC1)c1ccc(Cn2c(=S)[nH]c3ccc(Br)cc3c2=O)cc1	.	.	.	.	?	?
O=c1oc2cc(Oc3ccc(C(F)(F)F)cc3[N+](=O)[O-])ccc2c2c1CCC2	.	.	.	.	.	?
CC1=NN(c2nc(-c3ccc(F)cc3)cs2)C(=O)C1	.	.	.	.	.	.
C[C@@H]1CN([C@@H](C)CO)S(=O)(=O)c2ccc(Br)cc2O[C@H]1CN(C)C(=O)c1cccc(F)c1	/	.	/	/	/	/
CC(C)(C)NC(=O)CN1CCN(C(=O)CCl)CC1	.	.	.	.	?	.
O=C(CCc1nnc(CCCCc2ccccc2)o1)NCCN1CCOC1=O	21	.	?	84	.	.
c1ccc(OCc2cc(-c3ccccc3)no2)cc1	53	.	.	76	.	.
Cc1ccc(NC(=O)CCn2c(=O)[nH]c3ccsc3c2=O)cc1	.	.	?	.	.	.
CC(=O)c1csc(COc2ccc(Cl)cc2)n1	44	.	.	38	.	.
Cn1ncc2c(NCc3ccccc3)ncnc21	13.1!	.	.	.	.	.
Cn1nccc1C(=O)NC1CCN(Cc2ccccc2)CC1	.	.	.	.	.	.
COc1ccc(C(=O)CCNc2ccc3c(c2)OCCO3)cc1	.	.	.	59	.	.
O=C(CN(C(=O)Cn1nnc(-c2cccs2)n1)c1cnc2ccccc2c1)NCC1CCCO1 (stereo not drawn)	.	.	15µM	.	?	.
Cc1ccc(NC(=O)C2Cc3ccccc3CN2C(=O)c2ccco2)cc1S(=O)(=O)N(C)C (stereo not drawn)	30.7	.	.	79.3	.	.
O=C(C[n+]1cc(Br)cc2ccccc21)c1ccc(Br)cc1	.	.	?	.	.	.
COc1ccccc1NC(=O)Nc1ccnn1C1CCN(C(=O)c2cscn2)CC1	32.3	.	?	.	.	?
Cc1cc2c(SCC(=O)NC3CCCC3)ncnc2s1	.	.	.	.	.	.
COc1ccc(NC(=O)c2sc3nc(-c4cccnc4)ccc3c2N)cc1OC	.	.	?	.	?	.
SMILES	Cycloheximide cs	AMA1-RON2 inh	Pf growth 96h	Shiga toxin inh	Pf growth 48h	HCV inh
Cc1cccc(NS(=O)(=O)c2nnc(NC(=O)CC(C)C)s2)c1	.	.	.	.	.	.
Cc1cccn2c(=O)c(/C=N/O)c(N3CCCC3)nc12	.	.	.	.	.	.
COc1ccc(-c2ccc(SCC(=O)NC3CCCC3)nn2)cc1	/	.	/	/	/	/
Cc1nn(C)c(C)c1S(=O)(=O)N1CCCC(C(=O)NC2CCCCCC2)C1 (stereo not drawn)	.	.	.	.	.	.
CNC1=CN=C(c2ccccc2)c2cc(Cl)ccc2N1	.	/	/	.	/	/
CCCNC(=O)N1CCN(c2nc(C(C)C)c3c(c2C#N)CC(C)(C)OC3)CC1	.	.	.	.	/	?
COc1ccc(-c2nc(CSCC(=O)N3CCN(C)CC3)c(C)o2)cc1OC	.	.	?	.	/	.
CC12CCC=CC1C(c1ccoc1)N(Cc1ccccc1)C2=O (stereo not drawn)	.	/	/	.	/	/
Cc1cnn(-c2cc(Oc3ccccc3)ncn2)c1	52	.	.	112	.	.
CCOC1=C2CN(S(=O)(=O)c3ccc(C)cc3)[C@H](c3ccccc3)C[C@H]2[C@H]2C(=O)N(c3ccccc3)C(=O)[C@H]2C1	/	.	/	/	/	/
CCOC(=O)Cc1csc(NC(=O)Cc2cccs2)n1	.	.	/	.	.	.
COc1cccc(-c2cc(C(=O)Nc3ccc4c(c3)OCCO4)c3ccccc3n2)c1	22	/	6.6µM	.	9.3µM	.
COCCNc1nc(-c2ccccc2F)c2sc(-c3ccccc3)cc2n1	/	.	/	/	/	/
C=CCn1c(SCc2c(C)noc2C)nc2cc(C(=O)O)ccc2c1=O	.	.	/	.	.	.
CC[n+]1c(/C=C/N(C)c2ccccc2)n(-c2ccccc2)c2ccc(-c3nc4ccccc4s3)cc21	.	.	.	.	.	5.6µM
COCCNC(=O)CCc1nnc(C2(c3ccc(Cl)cc3)CCC2)o1	.	.	?	.	.	.
CC1CCCC(C)N1CCCNC(=O)c1ccc2nc(N3CCCCC3)sc2c1 (stereo not drawn)	18	.	?	59	?	.
COc1ccc(C2=NN(CC(=O)Nc3ccccc3C)C(=O)CC2)cc1	12	.	?	.	4.1µM	?
CCOC(=O)C1=C(C)N=C2SC(C)C(=O)N2C1c1ccc(OCC)c(OCC)c1 (stereo not drawn)	.	.	.	.	12µM	.
CCOC(=O)c1[nH]c(C)c(C(=O)C(C)C)c1C	17	.	.	.	/	.
CC(=O)Nc1ccccc1C(=O)C(=O)Nc1ccc(F)c(Cl)c1	19.5	.	?	.	.	.
Cc1nc2ccc(F)cc2cc1C(=O)NCC1CCCO1 (stereo not drawn)	.	.	6.6µM	.	?	.
COc1ccc(S(=O)(=O)N2CCN(C(=O)C3CC3)CC2)cc1Br	/	.	?	/	?	.
O=[N+]([O-])c1cccc(S(=O)(=O)NCCc2ccccc2)c1	.	.	?	.	.	.
Cc1ccc(S(=O)(=O)N2CCCCC2)cc1NCC(=O)Nc1ccc(Br)cc1F	/	.	/	/	/	/
SMILES	Cycloheximide cs	AMA1-RON2 inh	Pf growth 96h	Shiga toxin inh	Pf growth 48h	HCV inh
N/C(=N\OS(=O)(=O)c1ccc2ccccc2c1)c1ccccn1	.	.	.	.	.	.
CC(=O)c1ccc(OCC(=O)Nc2ccc(N3CCCCC3)cc2)cc1	/	.	?	/	?	?
c1ccc(COc2cncc(-c3cccnc3)c2)cc1	/	.	?	/	10µM	?
NC1=NC(=Nc2cccc(S(=O)(=O)N3CCOCC3)c2)c2ccccc21	.	.	.	.	.	.
O=C(COc1ccc2c(c1)OCO2)Nc1cccc(F)c1	35	.	.	101	.	.
COc1cc(OC)cc(-c2nnc3n2N=C(c2c(OC)cccc2OC)CS3)c1	.	/	/	.	/	/
CC(=O)N(C)c1nnc(-c2ccccn2)s1	15	.	.	.	.	.

Compound activity: PubChem BioAssay, National Center for Advancing Translational Sciences (NCATS)
